FBA Mtb inh = Mtb FBA enzyme inhibitors, primary screen, biochemical, fluorescence, strain H37Rv; 360,000 tested, 2.3% active; inhibition, % at 1 µM; purified M. tuberculosis FBA, fluorescence read-out; Fructose-bisphosphate aldolase (Mycobacterium tuberculosis (strain ATCC 25618 / H37Rv)), …; in the data active = inhibition above about 27%
Rv3671c inh = Rv3671c serine protease inhibitors, primary screen, biochemical, fluorescence polarization, M. tuberculosis H37Rv; inhibition, % at 5.96 µM; P9WHR9; 320,000 tested, 0.048% active; in the data active = inhibition above about 38%;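 note: extracellular domain of Rv3671c used as enzyme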
GDH-TPI inh = GDH-TPI coupling enzyme inhibitors, primary screen, artefact control for M. tuberculosis FBA inhibitor project, biochemical, absorbance, full deck | GDH-TPI coupled enzyme counterscreen, NADH absorbance | inhibition, % at 4.8 µM | 360,000 tested, 1.2% active | AID 588335, 2011; in the data active = inhibition above about 30%
RecA intein inh = Mtb RecA intein splicing inhibitors, primary screen, biochemical, fluorescence, HTS; 290,000 tested, 0.75% active; inhibition, % (test concentration not listed); cell-free RecA intein splicing; Protein RecA (Mycobacterium tuberculosis (strain ATCC 25618 / H37Rv)), P9WHJ3; in the data active = inhibition above about 30%
Mtb UGM inh = M. tuberculosis UGM enzyme inhibitors, primary screen, biochemical, fluorescence polarization, single point; purified UGM, fluorescence polarization probe displacement; 320,000 tested, 0.06% active; inhibition, % at 10 µM; AID 504406, 2011; UDP-galactopyranose mutase (Mycobacterium tuberculosis (strain ATCC 25618 / H37Rv)), …; in the data active = inhibition above about 10%, passing the limit was not always enough
Target sequence (P9WIQ1 whole entry, looked up): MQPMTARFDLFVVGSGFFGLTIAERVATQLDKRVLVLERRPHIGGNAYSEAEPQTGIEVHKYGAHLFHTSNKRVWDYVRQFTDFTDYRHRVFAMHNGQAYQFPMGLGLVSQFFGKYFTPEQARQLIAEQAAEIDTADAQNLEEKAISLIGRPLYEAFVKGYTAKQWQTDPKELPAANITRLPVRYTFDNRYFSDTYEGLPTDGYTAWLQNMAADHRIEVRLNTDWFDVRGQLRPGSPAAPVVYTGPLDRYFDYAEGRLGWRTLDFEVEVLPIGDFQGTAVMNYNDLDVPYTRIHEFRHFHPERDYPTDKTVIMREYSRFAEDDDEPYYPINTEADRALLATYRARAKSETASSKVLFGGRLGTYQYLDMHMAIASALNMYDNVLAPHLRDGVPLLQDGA
Mtb betalactam = beta-lactam sensitization of Mtb H37Rv, H37Rv. M. tuberculosis H37Rv growth with meropenem, percent inhibition. inhibition, % at 25 µM. 330,000 tested, 0.27% active. AID 434955, 2010; call rule not given here;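 note: growth measured after seven days incubation then overnight dye step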
Each line names hits and unclear results; the compound was inactive in the other large screens. Most compounds without a hit are left out; they make up all but 4% or so of the library.

CC1=CC(c2ccccc2)n2nc(N3C(=O)c4ccccc4C3=O)nc2N1 (stereo not drawn)	FBA Mtb inh 30
CN(C(=O)c1ccno1)c1nnc(-c2ccccn2)s1	FBA Mtb inh active
O=C(N/N=C/C=C\c1cccc([N+](=O)[O-])c1)c1ccccn1	GDH-TPI inh 34
CN(C)Cc1c(C(=O)N/N=C/C=C/c2ccccc2)nnn1-c1nonc1N	GDH-TPI inh 34 (no result: RecA intein inh)
O=S(=O)(c1ccccc1)N(Cc1ccccn1)Cc1ccccn1	none
COc1ccc(/C=N/Nc2ncnc3scc(-c4ccccc4)c23)cc1OC	GDH-TPI inh 48
COC(=O)[C@]1(C)CCC[C@@]2(C)C3CC[C@@]4(C)C[C@]3(CCC21)CC4=NO (stereo partly drawn)	none (no result: RecA intein inh)
CNc1cnc(-c2ccc(C(=O)N3CCOCC3)cc2)cn1	FBA Mtb inh active (no result: Rv3671c inh, RecA intein inh, Mtb UGM inh, Mtb betalactam)
CNC(=O)c1cc2c(=O)n3cc(C)ccc3nc2n(C(C)C)c1=N	FBA Mtb inh active
COc1ccc(S(=O)(=O)/C(C#N)=C/Nc2ccc(NC(C)=O)cc2)cc1	GDH-TPI inh 31 (no result: Rv3671c inh)
O=C1N=C(N2CCOCC2)S/C1=C/c1cccs1	GDH-TPI inh 34
O=C(N/N=C\C=C\c1ccco1)c1cncc(Br)c1	GDH-TPI inh 34
COc1cccc(C(=O)Nc2ccccc2NC(=O)c2cccc(OC)c2)c1	none
COc1ccc(NC(=S)NC(NC(=O)CCl)C(Cl)(Cl)Cl)c([N+](=O)[O-])c1 (stereo not drawn)	RecA intein inh 55
CCCS(=O)(=O)N1CCC(Cc2ccc(OC)cc2)(C(=O)OCC)CC1	none
CNC(=O)C1CCN(S(=O)(=O)c2c(C)noc2/C=C/N(C)C)CC1	GDH-TPI inh 35
Cc1ccc(-c2c(C(=O)N/N=C/C3CCCCC3)nnn2-c2nonc2N)cc1	none
COc1ccc(C2CC(c3ccccc3)=NN2S(=O)(=O)c2ccc(C)cc2)c(OC)c1 (stereo not drawn)	none
CC(C)[C@H](NC(=O)N1CCn2c1nc1ccccc12)C(=O)NCc1ccc(F)cc1	none
Cn1c(=O)c(C(=O)CSc2ccccc2)c(N)n(Cc2ccccc2)c1=O	none
CCN(CC(=O)Nc1cc(Cl)ccc1C)C(=O)C1CCN(c2ncnc3sc(C)c(C)c23)CC1	none (no result: Rv3671c inh, RecA intein inh, Mtb UGM inh, Mtb betalactam)
COc1cc2c(cc1NCc1ccc3c(c1)OCO3)oc1ccccc12	none
CCOC(=O)c1cc2c(nc1N)CC(C)(CC)OC2 (stereo not drawn)	FBA Mtb inh 112
CCN(CC(=O)Nc1ccccc1C(F)(F)F)C(=O)Cc1sc(C)nc1-c1ccc(F)cc1	none
COc1ccccc1N1C(=O)C2C(C(=O)c3ccccc3)=NN(c3ccc(C)cc3)C2C1=O (stereo not drawn)	none
COc1cccc2sc3ccc(NCc4ccc5c(c4)OCO5)cc3c(=O)c12	none
COc1ccc(OC)c2c(=O)cc(C(=O)O)[nH]c12	none
COCCNC(=O)Cn1cc(C=C2C(=O)NC(=O)NC2=O)c2ccccc21	Mtb UGM inh 42
Cc1c(C(=O)Nc2nnc(C3CC3)s2)oc2ccccc12	none (no result: RecA intein inh)
COc1ccc(/C=C/C(=O)c2c(O)ccc3c(C)cc(=O)oc23)cc1	GDH-TPI inh 38
Cc1cccc2c1-c1sc(C(=O)Nc3cccc([N+](=O)[O-])c3C)cc1CO2	none
CC(=O)NC1C(=O)N(CCN2CCOCC2)c2ccc(Br)cc21 (stereo not drawn)	RecA intein inh 50.9
CC(/C=C/c1ccccc1)=N/O	none
CCN(CC)CCn1cnc2c([nH]c3cccc(OC)c32)c1=O	FBA Mtb inh 103
CC(Oc1ccccc1)C(=O)N1CCN(c2ccc(N3CCCCCC3)nn2)CC1 (stereo not drawn)	none
Cc1cccc(OC(C)C(=O)Nc2nc(-c3ccncc3)cs2)c1 (stereo not drawn)	none (no result: Rv3671c inh, RecA intein inh, Mtb UGM inh, Mtb betalactam)
CC(C)c1ccc(/C=C2\SC(N3CCOCC3)=NC2=O)cc1	GDH-TPI inh 32
COc1cccc(NC(=S)/C(=C(\[O-])c2ccc(C)c([N+](=O)[O-])c2)[n+]2ccccc2)c1	RecA intein inh 37
Oc1ccc(O)c(C=NNC(=S)NC2CC3CC2C2C=CCC32)c1 (stereo not drawn)	GDH-TPI inh 31 (no result: Rv3671c inh, RecA intein inh, Mtb UGM inh, Mtb betalactam)
Cc1cc(C(=O)Nc2ccc(N3CCOCC3)cc2)c2ccccc2n1	none
COc1cc(-c2nc3ccccn3c2NCC2CCCO2)ccc1O (stereo not drawn)	none
CCc1cc(C(=O)Cc2nc3ccccc3[nH]2)c(O)cc1O	GDH-TPI inh 39
O=C(N/N=C/c1c(O)n(-c2ccccc2Cl)c(=O)c2ccccc12)C1COc2ccccc2O1 (stereo not drawn)	FBA Mtb inh 34
COc1ccc(CN2CCN(c3cc(C)nc4c5c(C)cc(C)nc5nn34)CC2)cc1F	FBA Mtb inh 125
CCc1ccc2[nH]c(=O)c(C(c3nnnn3CC3CCCO3)N3CCCc4ccccc43)cc2c1 (stereo not drawn)	none
CCn1c(CNC(=O)c2cccc(C)c2)nnc1SCC(=O)Nc1cccc(OC)c1	none
O=C1NC(=Nc2ccccc2)S/C1=C\c1cccnc1	GDH-TPI inh 33
Cc1ccc(C)c(N2CCN(S(=O)(=O)c3c(C)noc3/C=C/N(C)C)CC2)c1	GDH-TPI inh 36 (no result: Mtb UGM inh)
Cc1cc(C(=O)NN=Cc2ccc(OC(=O)c3ccco3)cc2)c(C)o1	none (no result: RecA intein inh)
CCCn1c(O)c(N=NC(=O)c2ccco2)c2ccccc21	GDH-TPI inh 33
COc1ccc(N2CC(=O)N(c3ccc(OC)c(OC)c3)CC2=O)cc1OC	none
COc1ccc(C/C(C)=N/NC(=O)c2ccc(C)cc2C)cc1	none
Cc1ccc(CNC(=O)C2CC(c3ccc(C(F)(F)F)cc3)=NO2)o1 (stereo not drawn)	none
O=C(COc1ccc([N+](=O)[O-])cc1)Nc1nnc(-c2cccnc2)s1	GDH-TPI inh 35
Cn1nnnc1SCC(=O)c1c(N)n(C2CC2)c(=O)[nH]c1=O	none (no result: RecA intein inh)
CC1CCc2nc3ccc(S(=O)(=O)N4CCC(C(=O)N5CCCCCC5)CC4)cc3c(C(=O)O)c2C1 (stereo not drawn)	none
O=C(NCCN1C(=O)S/C(=C/c2cccnc2)C1=O)C1=NN(c2ccccc2)C(=O)CC1	none (no result: RecA intein inh)
Cc1ccc2c(c1)c1c(c(=O)n(-c3ccccc3C)c(=O)n1CC(=O)NCC1CCCO1)n2C (stereo not drawn)	FBA Mtb inh active
CCc1ccc(NC(=O)COC(=O)/C=C/c2ccco2)cc1	none (no result: RecA intein inh)
Cc1ccc(C(=O)n2cnc3ccccc32)cc1C	RecA intein inh 36
Cc1ccc2c(c1)C(c1ccc([N+](=O)[O-])cc1)=NNC(c1ccc(Br)cc1)=N2	none
Cc1cccc(C)c1NC(=O)COC(=O)COc1ccc2c(C)cc(=O)oc2c1	none
Nc1nccnc1C(=O)OCC(=O)NNC(=O)c1ccccc1	FBA Mtb inh 160
COc1cc(/C=N/NC(=S)NCCN2CCOCC2)cc(OC)c1O	GDH-TPI inh 49.5
COc1ccc(-c2cc(C(=O)N3CCCCCC3)c3cc(C)ccc3n2)cc1	FBA Mtb inh 153
C[C@@H](C(=O)NCc1ccc(S(C)(=O)=O)cc1)[C@@H]1C[C@@]1(C)[C@@H](NC(=O)OCc1ccccc1)c1ccccc1	none (no result: RecA intein inh)
Cc1ccc(Cl)cc1N1CCN(C(=O)c2noc(C)c2[N+](=O)[O-])CC1	none
O=C(/C=C/c1ccco1)N1CCN(c2ccc(F)cc2)CC1	none
CC(C)OC(=O)CC(=O)CSc1nc2c(cc1C#N)CCCCCC2	none

Bioassay records deposited in PubChem BioAssay by several laboratories.
